55 sequences from PMC7819943, “Rice protein-binding microarrays: a tool to detect cis-acting elements near promoter regions in rice” can be followed below.

Whole data set: some 68,000 sequences, median “fluorescence intensity (a.u.)” near 9,100, cut for the highest 2% near 16,000. The entries come from a sample that favours the highest values as a whole.

Sequence of OsWRKY34 (Q0JBA9 entry or part of it): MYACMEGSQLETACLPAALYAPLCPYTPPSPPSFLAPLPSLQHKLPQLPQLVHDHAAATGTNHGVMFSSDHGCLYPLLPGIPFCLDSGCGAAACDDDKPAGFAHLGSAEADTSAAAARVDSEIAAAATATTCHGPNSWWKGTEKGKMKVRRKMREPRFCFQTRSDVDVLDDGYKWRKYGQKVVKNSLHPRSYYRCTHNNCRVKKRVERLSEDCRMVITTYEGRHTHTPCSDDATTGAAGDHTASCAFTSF

The target of this experiment is OsWRKY34 (Oryza sativa, UniProt Q0JBA9 1-250). Description: protein-binding microarray (RPBM); PBS, 2% BSA, 51.3 ng/ul salmon testes DNA, 50 uM zinc acetate, 200 nM TF, 25 C, 1 h; high values mean tight binding. The note with it: protein: recombinant; tags: N-terminal polyhistidine and DsRed monomer fusion (pET32a); label: CyDye5-dUTP incorporated in the synthesized complementary strand; 3' TTTTT single-stranded linker to array surface; dsDNA, one strand shown. In outline:
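Binding signal here means per-feature fluorescence intensity in arbitrary units. The values were read on an Axon 4000B scanner after a custom Agilent array, double-stranded by primer extension with Cy5-dUTP, was incubated with 200 nM protein at 25 °C for 1 h in PBS with 2% BSA, salmon testes DNA and 50 µM zinc acetate, then washed. The proteins were transcription factors with an N-terminal polyhistidine tag and DsRed, expressed in E. coli BL21-CodonPlus and purified on Ni–NTA.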
For “CCCACCTCGCTGTCGTTTCTTCCTCTGGCTGGTCGCGTTGCGGAGTCACCTAGTGCAG”, the binding signal is 12700 fluorescence intensity (a.u.).
With “ACTGGTTTTACACATTATGTGGGCTAACTTAATACTCCTTCGGAGTCACCTAGTGCAG”, the binding signal was 8040 fluorescence intensity (a.u.).
The value for “ATTGGATCCGGGGAGGAGGAGGTGGGGTTCGGTTTCGTGCCGGAGTCACCTAGTGCAG” was 11600 fluorescence intensity (a.u.); that for “GGGAGTGTGGAGGTGTTGTGCTGCGGCGTGGGTGTGTTGGCGGAGTCACCTAGTGCAG” was 8640 fluorescence intensity (a.u.).
As for “CTCTACTTCTAATGTTCCTTATTTTTTTTCCGAGTTTCTACGGAGTCACCTAGTGCAG”, the figure is 9390 fluorescence intensity (a.u.); as for “TGTTGTTATGTTTTTGTCATGATCTCACAAGCAATGTACACGGAGTCACCTAGTGCAG”, 11000 fluorescence intensity (a.u.); as for “CCACGACACCGCTTCCAGCCCACGCAACCCTCGAACAATGCGGAGTCACCTAGTGCAG”, 8170 fluorescence intensity (a.u.).
As for “CCTGTAATACTCTCTCCGTCTATAAATATTTGACGCCGTTCGGAGTCACCTAGTGCAG”, the binding signal is 8560 fluorescence intensity (a.u.).
The value for “GATTGCTTTGTGGGTGTATGGTTCATCTTCAATGGTTTACCGGAGTCACCTAGTGCAG” was 8030 fluorescence intensity (a.u.); that for “CAATGCACTGTTCATCTTCAGTAGTTATGTTTTCTCAGTGCGGAGTCACCTAGTGCAG” was 10400 fluorescence intensity (a.u.).
As for “CTCCTCTCGCCGCCGCCGCCACCGCCACCGCCGCCGCTCCCGGAGTCACCTAGTGCAG”, the figure is 10100 fluorescence intensity (a.u.).
The value for “CGCAACCCCAAGCACTGGTGTTCTACATTCAATCAATCATCGGAGTCACCTAGTGCAG” was 38500 fluorescence intensity (a.u.).
Consider “CTTTTTTTCCAACGTTTGACCATTTGTCTTATTCAAAAAACGGAGTCACCTAGTGCAG”, for which the binding signal was 8560 fluorescence intensity (a.u.).
As for “ATACGTCATTTGTATTTGAGTCGGTTTTTAAGTTCCTCCGCGGAGTCACCTAGTGCAG”, the figure is 12200 fluorescence intensity (a.u.); as for “CTATTATAGCGTGTCGGACACTGACTCCTCCCATGTTCCTCGGAGTCACCTAGTGCAG”, 11100 fluorescence intensity (a.u.); as for “GTTGTGGGTTTTCGTATTTAATGTTTGACTGTCTATTTTACGGAGTCACCTAGTGCAG”, 17300 fluorescence intensity (a.u.).
As for “GTGTCTTGTGCGTTTGCTCTCTCGCGAACCATTCCACAGACGGAGTCACCTAGTGCAG”, the figure is 8380 fluorescence intensity (a.u.); as for “TTTGTGTAACCGATATGTGGGCCCCACATATTTTATTATTCGGAGTCACCTAGTGCAG”, 9030 fluorescence intensity (a.u.).
As for “AGATGATGTCATTGACCATACAAGTTGAAAATAGGAGCAACGGAGTCACCTAGTGCAG”, the figure is 63300 fluorescence intensity (a.u.); as for “TTTTGTCTCTTTCTGCTGCTGGAGTAGTATTGTTCATTTACGGAGTCACCTAGTGCAG”, 9050 fluorescence intensity (a.u.); as for “TTGGGGTTCGTGGGGTCGAGAGGAAGGTGCGTGATCATACCGGAGTCACCTAGTGCAG”, 11500 fluorescence intensity (a.u.).
For “CGACAAAATTCAACCGTAATTTCAACGTTTTCCTAACTTTCGGAGTCACCTAGTGCAG”, the binding signal is 8990 fluorescence intensity (a.u.).
The value for “CTATACTCACCCACTTGCCAATTTGCCATTGCCAACACCTCGGAGTCACCTAGTGCAG” was 9100 fluorescence intensity (a.u.); that for “ATTTTATATGATTTCTTACAGACTTTTTTTATCATTTTACCGGAGTCACCTAGTGCAG” was 9760 fluorescence intensity (a.u.); that for “ACTCACCTCTCTCATCTTTCGTGCACACATTTTTCAATTTCGGAGTCACCTAGTGCAG” was 17700 fluorescence intensity (a.u.).
As for “GCCGCTTGCCCTCGCAGCCGCTCCGCCTGCCTCCGCCCACCGGAGTCACCTAGTGCAG”, the figure is 10000 fluorescence intensity (a.u.).
With “GCCATCTCGCCTAAATAAAACCGCGCTACCCATCGACCGACGGAGTCACCTAGTGCAG”, the binding signal was 9280 fluorescence intensity (a.u.).
The value for “CTTATCTCATTTTATCTCGGTTTTTGTTAACTTGTTTTTTCGGAGTCACCTAGTGCAG” was 18200 fluorescence intensity (a.u.); that for “CGCAAGGGAGAATAGGGGTGTTGAGAGGAGGGGCGACAGGCGGAGTCACCTAGTGCAG” was 8240 fluorescence intensity (a.u.).
The value for “TAATATTTCTTGCGGTGGGTTGGATTGATATCGATTGTTTCGGAGTCACCTAGTGCAG” was 17600 fluorescence intensity (a.u.); that for “GGCTCGTGCACCTGCTCTCGTCTTTTCCACCGCTTTTTTTCGGAGTCACCTAGTGCAG” was 16800 fluorescence intensity (a.u.).
The value for “CACCGTTGATTTTTTTAAATATGTTTGACCGTTCGTTTTACGGAGTCACCTAGTGCAG” was 12000 fluorescence intensity (a.u.); that for “AACTTTCTCCCACCGGCCACCGCGCGTCTCTTGCCACGACCGGAGTCACCTAGTGCAG” was 12200 fluorescence intensity (a.u.).
For the sequence “TGCGGGTTGTTTTGATTGACAATTTAGTGTTGGTGTTGTTCGGAGTCACCTAGTGCAG”, the binding signal is 9980 fluorescence intensity (a.u.).
The value for “CTATAATTATTTGTCGACTAAATCTGCCTTTCATCTTTCTCGGAGTCACCTAGTGCAG” was 8160 fluorescence intensity (a.u.).
Regarding “GTAAATCCGCTCCAATTGACTCTACCAACCCACCCGTGCTCGGAGTCACCTAGTGCAG”, the binding signal is 9420 fluorescence intensity (a.u.).
For “CATTAGACCCTGAGGTTTTTGACTAGGCAGCCCACTTGTCCGGAGTCACCTAGTGCAG”, the binding signal is 9040 fluorescence intensity (a.u.).
Turning to “CATGTGCTCAAAGCTTATCTGCATACAAGCCTTCGAGACCCGGAGTCACCTAGTGCAG”, the binding signal was 64100 fluorescence intensity (a.u.).
As for “TCCTTTTCTTTTCTTTTATTTTTTTTTGTTTTTTCCCGTTCGGAGTCACCTAGTGCAG”, the figure is 8300 fluorescence intensity (a.u.).
As for “AATTTTGACTTTTTCTTGACTAATTAGGCCATCCGATGGGCGGAGTCACCTAGTGCAG”, the figure is 17800 fluorescence intensity (a.u.).
As for “CGCGGGTGGTCTGGTCTCTCTCTCGTATCGTATCGTATCACGGAGTCACCTAGTGCAG”, the figure is 16700 fluorescence intensity (a.u.).
As for “TTTCATTATACATATAGTTTTACATATTTCACAAAATTTTCGGAGTCACCTAGTGCAG”, the binding signal was 8770 fluorescence intensity (a.u.).
As for “GATGGTGTGTGTGTGTGGCTGTGTGCACCTAAGAATTTCTCGGAGTCACCTAGTGCAG”, the figure is 10400 fluorescence intensity (a.u.); as for “TTTTGTGGTATTTTAAACATGGTTTATATTTCTTATATTTCGGAGTCACCTAGTGCAG”, 9830 fluorescence intensity (a.u.).
As for “TTTCTGAGAGGCATAGTTCATGTTTCCCCATATATACTTCCGGAGTCACCTAGTGCAG”, the figure is 8830 fluorescence intensity (a.u.); as for “TCAGTCGCTTCCTCTCTTTATTATCACAGATTCACAGTCCCGGAGTCACCTAGTGCAG”, 8370 fluorescence intensity (a.u.); as for “TGTTCTGTGAGAATAGTTTCGTCCGTCTTGTTTTCTCCTGCGGAGTCACCTAGTGCAG”, 8470 fluorescence intensity (a.u.).
“TACGGGTTAGGGTTTGGGGTTGGGGTCAAGGTAGGAGGGGCGGAGTCACCTAGTGCAG”: the binding signal is 22500 fluorescence intensity (a.u.).
As for “AAACACCAGCGCGGCCCTCGCCCTCGCCGTCGCCATTTCCCGGAGTCACCTAGTGCAG”, the figure is 8520 fluorescence intensity (a.u.).
As for “GAGACACCGACGCGTCACACCACCACGTCCGTTTCCGTACCGGAGTCACCTAGTGCAG”, the figure is 8300 fluorescence intensity (a.u.); as for “CTTCTTCTTCTTCTTCTTCTTGGTCCGGAGAGAGTAGAGACGGAGTCACCTAGTGCAG”, 8090 fluorescence intensity (a.u.).
As for “AAACGTATGGCTGCTCTCTCTCTGCTGATGATCTCTCTCTCGGAGTCACCTAGTGCAG”, the figure is 8180 fluorescence intensity (a.u.); as for “TCCCGCTTCTCCTCCGTCGCTCTCCGCCGCCGCCGCCACCCGGAGTCACCTAGTGCAG”, 10200 fluorescence intensity (a.u.); as for “ACCATTGTCGCATGCTCACATCCCATCTTTTCCAAAGGGACGGAGTCACCTAGTGCAG”, 10300 fluorescence intensity (a.u.).
In the case of “TGGTTGAATTCTGGTTCGGGTATCCTCAATTTCGGGGTTTCGGAGTCACCTAGTGCAG”, the binding signal is 17700 fluorescence intensity (a.u.).
